Source: PubChem BioAssay (EPA / NIEHS)
Results filed as inconclusive are left out. Activity calls are given as the source filed them. The calls were made as follows: active = hit-call score of the fitted dose curve at least 0.9, where 1 is the maximum; inconclusive = response in the unintended direction; inactive = score below 0.9.

Columns and labels:
[1] = target: human Adrenergic, Beta 3 Receptor (Adrb3), ADRB3 (gene 155) (UniProt P13945); assay: NVS_GPCR_hAdrb3: NovaScreen (NVS) G Protein-Coupled Receptor Assay for human Adrenergic, Beta 3 Receptor (Adrb3) (AID 2283262)
Method in brief: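 A cell-free filter binding assay read by scintillation counting, with displacement of a specific radioligand measured after 1 hour. The receptor source was SK-N-MC extracts (cells pretreated with isoproterenol and 8-bromo-cAMP). Compounds were first tested at 25 uM in duplicate and then in concentration series.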

[2] = target: human Adenosine A1 Receptor (AdoRA1), ADORA1 (gene 134) (UniProt P30542); assay: NVS_GPCR_hAdoRA1: NovaScreen (NVS) G Protein-Coupled Receptor Assay for human Adenosine A1 Receptor (AdoRA1) (AID 2283254)
human Adenosine A1 Receptor (AdoRA1), ADORA1 (gene 134), sequence (P30542 whole entry, looked up): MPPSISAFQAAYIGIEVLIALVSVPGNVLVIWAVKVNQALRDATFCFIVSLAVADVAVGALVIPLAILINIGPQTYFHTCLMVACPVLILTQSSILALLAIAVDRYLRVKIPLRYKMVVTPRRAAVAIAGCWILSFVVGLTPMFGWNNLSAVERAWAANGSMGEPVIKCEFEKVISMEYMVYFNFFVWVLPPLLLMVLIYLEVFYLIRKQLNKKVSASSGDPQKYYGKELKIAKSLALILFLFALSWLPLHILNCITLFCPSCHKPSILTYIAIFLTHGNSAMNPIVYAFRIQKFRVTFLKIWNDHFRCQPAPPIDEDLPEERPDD
Method in brief: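 Membranes from human cortical tissue were incubated with radioligand and test chemical for 1 hour, then filtered and counted. Activity was taken as signal loss relative to DMSO, screened at 25 uM in duplicate before concentration-response follow-up.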

[3] = target: human Adrenergic, Beta 1 Receptor (Adrb1), ADRB1 (gene 153) (UniProt P08588); assay: NVS_GPCR_hAdrb1: NovaScreen (NVS) G Protein-Coupled Receptor Assay for human Adrenergic, Beta 1 Receptor (Adrb1) (AID 2283258)
Method in brief: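 Membranes/protein extracted from human neuroepithelioma cells, radioligand competition binding read by filtration and scintillation 2 h post-dose. Single 25 uM duplicate screen, then concentration-response follow-up; DMSO as negative control.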

[4] = target: guinea pig Leukotriene D4 Receptor (LTD4), CYSLTR1 (gene 100135514) (UniProt Q2NNR5); assay: NVS_GPCR_gLTD4: NovaScreen (NVS) G Protein-Coupled Receptor Assay for guinea pig Leukotriene D4 Receptor (LTD4) (AID 2283248)
Method in brief: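 Guinea pig lung membrane preparation; bound radioligand measured by filter scintillation after 1 h, loss of signal versus DMSO marking displacement. Compounds tested at 25 uM in duplicate, hits retested to max 50 uM.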

[5] = target: human Serotonin, 5-Hydroxytryptamine Receptor 2A (5HT2A), HTR2A (gene 3356) (UniProt P28223); assay: NVS_GPCR_h5HT2A: NovaScreen (NVS) G Protein-Coupled Receptor Assay for human Serotonin, 5-Hydroxytryptamine Receptor 2A (5HT2A) (AID 2283249)
Method in brief: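 Radioligand displacement on human cortex tissue extract, counted by filtration and scintillation 1.5 h post-dosing. Initial single-concentration screen at 25 uM in duplicate, concentration series in follow-up; DMSO as baseline.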

[6] = system: guinea pig Muscarinic, Peripheral (Mperiperal) Receptor, Non-selective Binding, gene 100379235; assay: NVS_GPCR_gMPeripheral_NonSelective: NovaScreen (NVS) G Protein-Coupled Receptor Assay for guinea pig Muscarinic, Peripheral (Mperiperal) Receptor, Non-selective Binding (AID 2283250)
Method in brief: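 Screened in duplicate at 25 uM, hits retested in concentration series to 50 uM max, using bladder membrane radioligand displacement from guinea pig. Filtration and scintillation counting 1 h post-dose, fitted relative to DMSO.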

[7] = target: human Serotonin, 5-Hydroxytryptamine Receptor 5A (5HT5A), HTR5A (gene 3361) (UniProt P47898); assay: NVS_GPCR_h5HT5A: NovaScreen (NVS) G Protein-Coupled Receptor Assay for human Serotonin, 5-Hydroxytryptamine Receptor 5A (5HT5A) (AID 2283251)
human Serotonin, 5-Hydroxytryptamine Receptor 5A (5HT5A), HTR5A (gene 3361), sequence (P47898 whole entry, looked up): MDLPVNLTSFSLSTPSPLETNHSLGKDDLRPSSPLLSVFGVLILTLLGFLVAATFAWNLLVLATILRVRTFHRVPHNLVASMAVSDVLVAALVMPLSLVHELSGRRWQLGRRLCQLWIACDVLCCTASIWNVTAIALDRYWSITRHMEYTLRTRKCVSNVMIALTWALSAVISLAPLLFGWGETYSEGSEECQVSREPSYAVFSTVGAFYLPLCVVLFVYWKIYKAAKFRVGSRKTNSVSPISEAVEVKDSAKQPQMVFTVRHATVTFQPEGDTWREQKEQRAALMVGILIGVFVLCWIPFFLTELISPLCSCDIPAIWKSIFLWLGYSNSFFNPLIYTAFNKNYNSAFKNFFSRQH
Method in brief: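 Membranes from HEK293 cells, radioligand binding read by filtration and scintillation after 1 h. Single-concentration duplicate testing at 25 uM, then concentration-response for actives; positive-direction fitting relative to DMSO.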

[8] = target: human Serotonin, 5-Hydroxytryptamine Receptor 6 (5HT6), HTR6 (gene 3362) (UniProt P50406); assay: NVS_GPCR_h5HT6: NovaScreen (NVS) G Protein-Coupled Receptor Assay for human Serotonin, 5-Hydroxytryptamine Receptor 6 (5HT6) (AID 2283253)
human Serotonin, 5-Hydroxytryptamine Receptor 6 (5HT6), HTR6 (gene 3362), sequence (P50406 whole entry, looked up): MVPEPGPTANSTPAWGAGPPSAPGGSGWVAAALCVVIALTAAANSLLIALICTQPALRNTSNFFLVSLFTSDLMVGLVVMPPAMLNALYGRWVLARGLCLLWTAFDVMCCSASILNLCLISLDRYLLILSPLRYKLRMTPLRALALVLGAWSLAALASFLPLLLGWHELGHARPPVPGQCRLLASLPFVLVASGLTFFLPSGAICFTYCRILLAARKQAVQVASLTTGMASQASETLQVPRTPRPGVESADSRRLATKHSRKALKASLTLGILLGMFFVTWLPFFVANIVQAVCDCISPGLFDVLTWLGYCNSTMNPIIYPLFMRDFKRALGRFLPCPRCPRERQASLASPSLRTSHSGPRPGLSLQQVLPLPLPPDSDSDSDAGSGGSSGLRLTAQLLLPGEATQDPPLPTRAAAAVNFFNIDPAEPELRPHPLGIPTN
Method in brief: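 Filter scintillation counting of radioligand displacement from HEK293-expressed 5HT6, 1 hour post-dose, with loss of signal relative to DMSO. Single 25 uM duplicates first, with concentration series for confirmation.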

[9] = target: human Serotonin, 5-Hydroxytryptamine Receptor 7 (5HT7), HTR7 (gene 3363) (UniProt P34969); assay: NVS_GPCR_h5HT7: NovaScreen (NVS) G Protein-Coupled Receptor Assay for human Serotonin, 5-Hydroxytryptamine Receptor 7 (5HT7) (AID 2283255);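 also: hits reduce specific radioligand binding relative to DMSO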
Method in brief: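 Filter-bound radioactivity counted after 1 h, with loss of specific radioligand binding fitted against DMSO. Membrane protein came from CHO cells expressing human 5HT7. Chemicals were tested first at 25 uM in duplicate, then in concentration series if active.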

[10] = target: human Adenosine A2a Receptor (AdoRA2a), ADORA2A (gene 135) (UniProt P29274); assay: NVS_GPCR_hAdoRA2a: NovaScreen (NVS) G Protein-Coupled Receptor Assay for human Adenosine A2a Receptor (AdoRA2a) (AID 2283256)
human Adenosine A2a Receptor (AdoRA2a), ADORA2A (gene 135), sequence (P29274 whole entry, looked up): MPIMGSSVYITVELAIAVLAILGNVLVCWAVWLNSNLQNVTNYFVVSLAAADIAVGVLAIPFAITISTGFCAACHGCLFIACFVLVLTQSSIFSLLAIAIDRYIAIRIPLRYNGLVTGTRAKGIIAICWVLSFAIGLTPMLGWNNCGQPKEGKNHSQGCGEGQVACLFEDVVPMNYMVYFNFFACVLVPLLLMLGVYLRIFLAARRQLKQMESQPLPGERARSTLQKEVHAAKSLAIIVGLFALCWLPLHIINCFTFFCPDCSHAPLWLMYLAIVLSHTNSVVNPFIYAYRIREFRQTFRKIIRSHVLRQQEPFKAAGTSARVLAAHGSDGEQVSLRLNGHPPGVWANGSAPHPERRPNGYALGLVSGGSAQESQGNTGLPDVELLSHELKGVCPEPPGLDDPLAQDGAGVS
Method in brief: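 HEK293-derived receptor preparation, radioligand displacement, 1.5 h, filtration + scintillation read. Loss of bound signal scored vs DMSO. Single-point 25 uM in duplicate first, then concentration-response for actives.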

[11] = target: human Adrenergic, Alpha 2A Receptor (Adra2A), ADRA2A (gene 150) (UniProt P08913); assay: NVS_GPCR_hAdra2A: NovaScreen (NVS) G Protein-Coupled Receptor Assay for human Adrenergic, Alpha 2A Receptor (Adra2A) (AID 2283257)
Method in brief: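 Displacement of a specific radioligand from HT29 membrane protein was counted by filter scintillation after 1 h. Compounds were screened in duplicate at 25 uM, and actives were retested in concentration series. Fitting was positive-direction against DMSO.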

[12] = target: human Adrenergic, Alpha 2c Receptor (Adra2C), ADRA2C (gene 152) (UniProt P18825); assay: NVS_GPCR_hAdra2C: NovaScreen (NVS) G Protein-Coupled Receptor Assay for human Adrenergic, Alpha 2c Receptor (Adra2C) (AID 2283259)
human Adrenergic, Alpha 2c Receptor (Adra2C), ADRA2C (gene 152), sequence (P18825 whole entry, looked up): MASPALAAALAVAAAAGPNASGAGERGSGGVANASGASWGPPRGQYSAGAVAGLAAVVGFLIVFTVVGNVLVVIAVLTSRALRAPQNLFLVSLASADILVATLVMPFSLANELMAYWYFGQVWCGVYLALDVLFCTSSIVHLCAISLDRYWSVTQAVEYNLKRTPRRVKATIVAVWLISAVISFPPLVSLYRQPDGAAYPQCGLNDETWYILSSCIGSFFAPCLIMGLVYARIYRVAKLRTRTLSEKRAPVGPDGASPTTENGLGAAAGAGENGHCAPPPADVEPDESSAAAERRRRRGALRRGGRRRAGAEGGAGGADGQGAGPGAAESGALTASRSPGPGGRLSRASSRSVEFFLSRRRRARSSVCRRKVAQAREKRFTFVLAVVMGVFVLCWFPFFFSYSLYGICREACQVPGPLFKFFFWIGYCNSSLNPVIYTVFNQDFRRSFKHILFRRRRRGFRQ
Method in brief: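 Screened first in duplicate at 25 uM, with actives then run as concentration series. Membranes from Sf9 cells were exposed for 1 h, and displacement of radioligand was counted after filtration, using DMSO as baseline.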

[13] = target: Beta-2 adrenergic receptor (Homo sapiens) (UniProt P07550); assay: NVS_GPCR_hAdrb2: NovaScreen (NVS) G Protein-Coupled Receptor Assay for human Adrenergic, Beta 2 Receptor (Adrb2) (AID 2283261)
Beta-2 adrenergic receptor (Homo sapiens), sequence (P07550 whole entry, looked up): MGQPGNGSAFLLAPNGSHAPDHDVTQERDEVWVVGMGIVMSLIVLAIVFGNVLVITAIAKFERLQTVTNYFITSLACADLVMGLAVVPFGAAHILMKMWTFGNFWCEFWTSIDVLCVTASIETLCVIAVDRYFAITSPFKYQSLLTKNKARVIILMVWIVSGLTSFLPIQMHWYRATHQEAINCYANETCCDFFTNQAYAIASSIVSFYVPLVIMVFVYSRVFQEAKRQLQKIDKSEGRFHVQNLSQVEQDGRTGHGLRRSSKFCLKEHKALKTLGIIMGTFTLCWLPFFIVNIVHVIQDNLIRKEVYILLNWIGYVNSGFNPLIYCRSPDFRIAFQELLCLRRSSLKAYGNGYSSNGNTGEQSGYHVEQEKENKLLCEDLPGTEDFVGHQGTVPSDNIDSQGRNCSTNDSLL
Method in brief: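 Compounds screened in duplicate at 25 uM, then actives in concentration series. Human beta-2 receptor from CHO material, cell-free; radioligand displacement after 1 h measured by filtration and scintillation against DMSO baseline.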

[14] = target: Type-1 angiotensin II receptor (Homo sapiens) (UniProt P30556); assay: NVS_GPCR_hAT1: NovaScreen (NVS) G Protein-Coupled Receptor Assay for human Angiotensin II receptor type 1 (AT1) (AID 2283263)
Method in brief: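 Hits from a 25 uM duplicate screen (threshold e.g. 30% inhibition) were run in concentration-response with 50 uM top concentration. Displacement of specific radioligand from KAN-TS membrane preparations measured after 3 h by filter scintillation, DMSO as baseline.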

[15] = target: human Dopamine Receptor D4.4 (DRD4.4), DRD4 (gene 1815) (UniProt P21917); assay: NVS_GPCR_hDRD4.4: NovaScreen (NVS) G Protein-Coupled Receptor Assay for human Dopamine Receptor D4.4 (DRD4.4) (AID 2283264)
human Dopamine Receptor D4.4 (DRD4.4), DRD4 (gene 1815), sequence (P21917 whole entry, looked up): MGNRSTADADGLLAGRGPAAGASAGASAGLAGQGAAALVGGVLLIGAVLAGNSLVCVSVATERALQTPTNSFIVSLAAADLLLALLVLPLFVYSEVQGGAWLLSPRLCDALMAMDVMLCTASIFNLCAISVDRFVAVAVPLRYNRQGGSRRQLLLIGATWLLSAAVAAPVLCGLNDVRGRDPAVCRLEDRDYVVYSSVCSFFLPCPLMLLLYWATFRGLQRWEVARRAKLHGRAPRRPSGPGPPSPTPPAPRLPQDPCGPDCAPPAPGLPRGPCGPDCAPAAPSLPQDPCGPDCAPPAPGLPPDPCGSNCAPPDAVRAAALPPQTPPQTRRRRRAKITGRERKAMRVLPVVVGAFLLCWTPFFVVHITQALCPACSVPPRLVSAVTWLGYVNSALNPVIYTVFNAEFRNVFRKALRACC
Method in brief: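 Filter-binding assay with a tritiated or iodinated ligand, cell-free receptor prepared from CHO, 1 hour. Loss of bound radioactivity versus DMSO; single 25 uM duplicate screen, then concentration-response for actives.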

[16] = target: human Dopamine Receptor D2 (DRD2), DRD2 (gene 1813) (UniProt P14416); assay: NVS_GPCR_hDRD2s: NovaScreen (NVS) G Protein-Coupled Receptor Assay for human Dopamine Receptor D2 (DRD2) (AID 2283266)
human Dopamine Receptor D2 (DRD2), DRD2 (gene 1813), sequence (P14416 whole entry, looked up): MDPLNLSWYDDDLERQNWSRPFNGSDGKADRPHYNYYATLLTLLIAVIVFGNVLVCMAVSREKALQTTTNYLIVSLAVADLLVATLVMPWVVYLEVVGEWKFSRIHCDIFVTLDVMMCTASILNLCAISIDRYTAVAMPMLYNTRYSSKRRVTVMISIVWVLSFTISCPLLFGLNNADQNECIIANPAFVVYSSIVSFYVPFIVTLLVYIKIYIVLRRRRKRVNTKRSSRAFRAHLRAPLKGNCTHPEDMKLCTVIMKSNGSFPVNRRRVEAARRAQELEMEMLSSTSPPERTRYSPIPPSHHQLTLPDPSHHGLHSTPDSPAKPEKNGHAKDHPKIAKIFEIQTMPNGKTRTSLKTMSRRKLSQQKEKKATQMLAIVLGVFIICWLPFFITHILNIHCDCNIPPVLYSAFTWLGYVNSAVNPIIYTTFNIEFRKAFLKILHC
Method in brief: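 Test compound (25 uM, duplicate in the primary screen; concentration series at follow-up) competed with radioligand for human DRD2 in CHO-derived membrane protein. Filter-based scintillation counting was done 1.5 hours after dosing, with loss of signal analysed against DMSO.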

[17] = target: human Histamine 1 Receptor (H1), HRH1 (gene 3269) (UniProt P35367); assay: NVS_GPCR_hH1: NovaScreen (NVS) G Protein-Coupled Receptor Assay for human Histamine 1 Receptor (H1) (AID 2283268)
human Histamine 1 Receptor (H1), HRH1 (gene 3269), sequence (P35367 whole entry, looked up): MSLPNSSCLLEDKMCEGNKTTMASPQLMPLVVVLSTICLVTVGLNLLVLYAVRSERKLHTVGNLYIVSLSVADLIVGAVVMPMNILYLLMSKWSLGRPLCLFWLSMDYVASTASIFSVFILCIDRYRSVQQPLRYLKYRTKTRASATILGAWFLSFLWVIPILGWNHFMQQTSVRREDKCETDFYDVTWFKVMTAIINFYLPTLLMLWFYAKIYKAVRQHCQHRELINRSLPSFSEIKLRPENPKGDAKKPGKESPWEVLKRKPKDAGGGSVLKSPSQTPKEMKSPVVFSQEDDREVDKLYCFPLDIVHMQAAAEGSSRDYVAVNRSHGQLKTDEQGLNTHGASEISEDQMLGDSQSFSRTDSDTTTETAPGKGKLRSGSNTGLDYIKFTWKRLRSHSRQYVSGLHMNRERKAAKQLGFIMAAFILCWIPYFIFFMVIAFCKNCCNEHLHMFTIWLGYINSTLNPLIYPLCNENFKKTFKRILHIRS
Method in brief: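 Filter-based scintillation detection of radioligand binding to human H1, 1 h incubation; chemicals screened in duplicate at 25 uM, then concentration-response; signal loss relative to DMSO taken as activity.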

[18] = target: human Endothelin Receptor Type A (ETA), EDNRA (gene 1909) (UniProt P25101); assay: NVS_GPCR_hETA: NovaScreen (NVS) G Protein-Coupled Receptor Assay for human Endothelin Receptor Type A (ETA) (AID 2283265)
human Endothelin Receptor Type A (ETA), EDNRA (gene 1909), sequence (P25101 whole entry, looked up): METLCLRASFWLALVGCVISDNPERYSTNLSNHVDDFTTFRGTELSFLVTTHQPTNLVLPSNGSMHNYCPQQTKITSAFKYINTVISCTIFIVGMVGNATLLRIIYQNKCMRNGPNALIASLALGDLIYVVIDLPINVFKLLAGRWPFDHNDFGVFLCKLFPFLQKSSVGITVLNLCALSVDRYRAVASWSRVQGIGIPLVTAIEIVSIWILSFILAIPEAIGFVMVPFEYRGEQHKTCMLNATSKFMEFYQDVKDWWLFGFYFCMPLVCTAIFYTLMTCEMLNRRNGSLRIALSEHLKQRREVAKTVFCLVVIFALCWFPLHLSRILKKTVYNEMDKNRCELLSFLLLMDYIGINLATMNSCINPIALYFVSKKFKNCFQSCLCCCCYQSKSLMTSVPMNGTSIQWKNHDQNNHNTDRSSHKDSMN
Method in brief: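 Binding of radioligand to membrane protein extracted from SH-SY5Y cells was read by filtration and scintillation after 3 h. Compounds were screened at 25 uM in duplicate, with hits followed up in singleton concentration series to 50 uM.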

[19] = target: human Endothelin Receptor Type B (ETB), EDNRB (gene 1910) (UniProt P24530); assay: NVS_GPCR_hETB: NovaScreen (NVS) G Protein-Coupled Receptor Assay for human Endothelin Receptor Type B (ETB) (AID 2283267)
human Endothelin Receptor Type B (ETB), EDNRB (gene 1910), sequence (P24530 whole entry, looked up): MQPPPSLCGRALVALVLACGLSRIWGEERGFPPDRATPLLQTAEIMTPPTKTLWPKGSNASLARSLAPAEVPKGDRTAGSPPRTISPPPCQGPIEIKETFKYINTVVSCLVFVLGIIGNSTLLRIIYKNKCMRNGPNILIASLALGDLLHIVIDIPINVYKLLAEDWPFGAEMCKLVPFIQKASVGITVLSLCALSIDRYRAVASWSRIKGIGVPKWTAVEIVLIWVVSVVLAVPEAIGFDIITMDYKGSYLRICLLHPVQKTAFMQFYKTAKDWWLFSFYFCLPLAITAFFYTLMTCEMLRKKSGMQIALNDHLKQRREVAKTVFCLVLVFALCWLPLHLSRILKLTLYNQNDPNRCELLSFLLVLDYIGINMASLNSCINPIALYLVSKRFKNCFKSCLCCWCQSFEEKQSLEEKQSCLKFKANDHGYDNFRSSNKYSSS
Method in brief: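 Filter-based scintillation readout of radioligand displacement, 4 h, using membranes from human astrocytoma cells. Actives from a 25 uM duplicate screen were retested in concentration-response (top 50 uM) relative to DMSO baseline.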

For Cc1ccccc1Cl, the outcome [1] was “inactive”.

For C=CCOC(=O)c1ccccc1C(=O)OCC=C, the outcome [2] was “inactive”.

With O=C(N[C@@H](Cc1ccccc1)[C@@H](O)C(=O)N1C[C@@H](O)[C@@H](O)C1)c1cc2cc(Cl)ccc2[nH]1 the AC50 [2] was 16 µM (active).

With Cc1ccc2ncccc2c1 the outcome [3] was “inactive”.

For CCCCC(CC)COC(=O)CC(C(=O)OCC(CC)CCCC)S(=O)(=O)O (centres undefined), the AC50 [4] was 16.1 µM (active), the outcome [5] was “inactive” and the AC50 [6] was 25 µM (active). For the same compound, the AC50 [7] was 7.45 µM (active), the AC50 [8] was 36.6 µM (active) and the AC50 [2] was 20.7 µM (active). For the same compound, the AC50 [9] was 6.08 µM (active), the AC50 [10] was 25 µM (active) and the outcome [11] was “inactive”. The AC50 [3] was 6.35 µM (active), the AC50 [12] was 7.47 µM (active) and the AC50 [13] was 14.6 µM (active). The AC50 [14] was 17.7 µM (active), the AC50 [15] was 10.5 µM (active) and the AC50 [16] was 16.5 µM (active). For the same compound, the AC50 [17] was 35.5 µM (active).

In the case of CC1(C)CC(N=C=O)CC(C)(CN=C=O)C1 (centres undefined), the outcome [12] is reported as “inactive”.

CCCCc1ccc2c(n1)[C@@H](c1ccc(OC)cc1C[C@H](C)C(=O)O)[C@H](C(=O)O)[C@H]2c1ccc2c(c1)OCO2 was tested, and the AC50 [18] was 0.00472 µM (active) and the AC50 [19] was 0.00361 µM (active).

In the case of Oc1ccc2c(c1)OC[C@@H](N1CCC(O)(c3ccc(F)cc3)CC1)[C@H]2O, the outcome [5] is reported as “inactive”, the outcome [8] is reported as “inactive” and the outcome [2] is reported as “inactive”. The outcome [11] was “inactive”, the outcome [12] was “inactive” and the outcome [13] was “inactive”. For the same compound, the outcome [1] was “inactive” and the outcome [16] was “inactive”.

Cc1cccc(C)c1O was tested, and the outcome [13] was “inactive”.

With NCC1(Cc2noc(=O)[nH]2)CCCCC1 the outcome [18] was “inactive” and the outcome [19] was “inactive”.

For Nc1nc(N)c2nc(CNc3ccc(C(=O)N[C@@H](CCC(=O)O)C(=O)O)cc3)cnc2n1, the AC50 [7] was 6.28 µM (active), the outcome [15] was “inactive” and the AC50 [16] was 18.3 µM (active).

COc1ccc(S(=O)(=O)N2C(=O)[C@@](c3ccccc3OC)(N3C[C@H](O)C[C@H]3C(=O)N(C)C)c3cc(Cl)ccc32)c(OC)c1 was tested, and the AC50 [6] was 13.8 µM (active).

With NCCO the outcome [8] was “inactive”.

For Nc1ccc2c(c1)C(=O)c1ccccc1C2=O, the AC50 [2] was 6.52 µM (active).

With CCOC(=O)CCC(=O)OCC the outcome [6] was “inactive”, the outcome [2] was “inactive” and the outcome [9] was “inactive”. For the same compound, the outcome [10] was “inactive”, the outcome [12] was “inactive” and the outcome [13] was “inactive”. For the same compound, the outcome [15] was “inactive”, the outcome [16] was “inactive” and the outcome [17] was “inactive”.
